Assay outcomes deposited in PubChem BioAssay by National Center for Advancing Translational Sciences (NCATS).
NIH3T3 tox: cytotoxic compounds in NIH 3T3 cells | NIH 3T3 viability, CellTiter-Glo ATP luminescence, 48-72 h | Potency, µM (series often up to 96.7 µM), hits mostly inhibitors | 94,000 compounds, 4.3% hits | AID 1345082; note: nearly all actives have a fitted effect of over 55% in size
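Cells were seeded at 400 per well, treated with pin-transferred compound, and kept 48 or 72 hr at 37 °C before CellTiter-Glo addition and luminescence imaging of cellular ATP.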
FLuc inh: inhibitors of firefly (Photinus pyralis) luciferase; P08659; purified P. pyralis luciferase, luminescence, biochemical; Potency, µM (top dose mostly 115 µM), usual class: inhibitors; 76,000 compounds, 2.5% hits; AID 1347043; note: nearly all actives have a fitted effect of over 65% in size
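Purified P. pyralis luciferase (10nM final) in 50mM Tris acetate pH 7.5, 10mM Mg acetate, 0.01% Tween-20, 0.05% BSA with 10uM D-luciferin and 10uM ATP. Compounds titrated qHTS. Luminescence imaged on CCD.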
HEK293 tox: cytotoxic compounds in HEK 293 cells. 94,000 compounds, 6.6% hits. HEK 293 viability, ATP luminescence (CellTiter-Glo), 48-72 h. Potency, µM (doses to about 115 µM), most hits filed as inhibitors; note: nearly all actives have a fitted effect of over 60% in size
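Cells seeded first (HEK 293, 250 cells/well), then compound added by pintool. Incubation ran 48 or 72 hr at 37 degree Celsius. CellTiter-Glo was added and luminescence imaged after 10 min at room temperature.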
GPT2 inhibitor: GPT2 alanine aminotransferase inhibition; Potency, µM (series often up to 57.7 µM), actives largely listed as inhibitors; AID 1671188; Q8TD30; 100,000 compounds, 0.25% hits; Recombinant GPT2, coupled pyruvate oxidase/HRP Amplex Red fluorescence; note: nearly all actives have a fitted effect of over 60% in size
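Inhibition is scored from Amplex Red fluorescence generated when pyruvate oxidase and HRP act on pyruvate released by GPT2. Reactions contain 10ng/uL enzyme, 250uM a-KG and 2mM L-alanine and run 30 min at room temperature.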
hNpr1 antagonist: blocks ANP-stimulated signaling of human Npr1 receptor. P16066. HEK293 hNpr1 GloSensor cGMP, ANP-stimulated luminescence. Potency, µM (series often up to 46.3 µM), hits mostly inhibitors. 76,000 compounds, 1.6% hits. AID 1347048; calls by dose curve; note: nearly all actives have a fitted effect of over 60% in size
Target sequence (P16066 whole entry, looked up): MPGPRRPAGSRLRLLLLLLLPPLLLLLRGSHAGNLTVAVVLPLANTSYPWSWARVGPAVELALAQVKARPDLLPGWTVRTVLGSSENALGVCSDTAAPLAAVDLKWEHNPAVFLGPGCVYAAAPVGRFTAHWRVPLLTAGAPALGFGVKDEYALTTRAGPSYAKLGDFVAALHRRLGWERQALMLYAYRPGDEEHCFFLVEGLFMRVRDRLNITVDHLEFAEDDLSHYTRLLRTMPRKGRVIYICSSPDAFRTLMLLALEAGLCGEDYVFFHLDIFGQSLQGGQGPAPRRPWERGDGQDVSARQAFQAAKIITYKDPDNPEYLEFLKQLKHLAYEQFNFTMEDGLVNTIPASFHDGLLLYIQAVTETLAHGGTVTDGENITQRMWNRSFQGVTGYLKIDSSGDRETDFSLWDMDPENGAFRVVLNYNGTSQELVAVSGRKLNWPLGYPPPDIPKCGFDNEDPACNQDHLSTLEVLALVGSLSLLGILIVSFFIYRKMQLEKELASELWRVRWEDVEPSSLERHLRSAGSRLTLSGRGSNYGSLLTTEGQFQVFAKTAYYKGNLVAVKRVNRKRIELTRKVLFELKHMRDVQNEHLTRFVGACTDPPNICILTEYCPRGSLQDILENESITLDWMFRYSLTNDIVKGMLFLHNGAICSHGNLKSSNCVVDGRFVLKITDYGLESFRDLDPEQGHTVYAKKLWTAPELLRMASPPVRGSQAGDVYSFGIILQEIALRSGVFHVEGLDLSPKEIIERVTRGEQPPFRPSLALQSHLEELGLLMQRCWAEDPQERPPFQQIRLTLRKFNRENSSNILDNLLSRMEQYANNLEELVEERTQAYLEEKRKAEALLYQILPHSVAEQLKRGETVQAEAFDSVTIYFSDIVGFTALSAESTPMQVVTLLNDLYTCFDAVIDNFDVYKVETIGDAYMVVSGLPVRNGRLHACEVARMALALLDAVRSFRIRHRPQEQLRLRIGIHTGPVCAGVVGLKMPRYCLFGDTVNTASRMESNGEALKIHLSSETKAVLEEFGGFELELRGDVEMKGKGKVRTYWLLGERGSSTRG
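Compound pre-incubated 30 min at room temperature on GloSensor-loaded HEK293 cells stably carrying hNpr1 and the pGS-40F cGMP biosensor. Stimulation uses hNppA at 0.1 nM final; luminescence is taken at baseline and 20 min post-agonist.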
Npr1 antag conf: confirmation of human Npr1 natriuretic peptide receptor antagonists. HEK293 hNpr1 cGMP GloSensor luminescence, ANP-stimulated. Potency, µM (titrated, usually from 57.6 µM), hits mostly inhibitors. shares compounds with hNpr1 antagonist. 1,400 compounds, 76% hits. AID 1347044; calls by dose curve; note: nearly all actives have a fitted effect of over 70% in size
NPR2 antag: antagonizes human Npr2, subtype selectivity check; shares compounds with hNpr1 antagonist; 1,400 compounds, 67% hits; HEK293 hNpr2 GloSensor cGMP luminescence, CNP-stimulated; Potency, µM (highest dose often 57.6 µM), usual class: inhibitors; calls by dose curve; note: nearly all actives have a fitted effect of over 70% in size
FLuc inh counter: counter-screen for Npr1 antagonists: firefly luciferase inhibitors | shares compounds with hNpr1 antagonist | purified FLuc enzyme, luminescence, Km substrate | Potency, µM (doses to about 57.6 µM), usual class: inhibitors | 1,400 compounds, 0.7% hits
GloSensor cGMP: control cell line activity, Npr1 antagonist counter-screen; shares compounds with hNpr1 antagonist; HEK293 GloSensor cGMP, SNP-stimulated, luminescence; Potency, µM (top dose mostly 57.6 µM), most hits filed as inhibitors; 1,400 compounds, 69% hits; AID 1347051; calls by dose curve; note: nearly all actives have a fitted effect of over 70% in size
Large screens that a line does not name were inactive (follow-up assays come after a bar, where shown). In the library only some 10% were active in any assay of this set; here they are far more common. Unless noted, calls come from the whole dose curve; as a rule, active = well fitted curve in the direction sought with a large enough effect; inconclusive = small, poorly fitted or top-dose-only effect, or another doubt; inactive = no such curve, though single readings can be large; an effect the other way counts as inactive or inconclusive.

O=C(Cn1cccc1-c1nc(-c2ccccc2)no1)Nc1cc(F)ccc1Cl	none
CCOc1ccccc1CNC(=O)[C@@]12CCCC[C@H]1N(CCOC)C(=O)CC2	NIH3T3 tox inconclusive, HEK293 tox inconclusive
Cc1ccc(C(=O)N2CCN(C(=O)c3nc4cccnc4n(CC(C)C)c3=O)CC2)cc1	none (no result: FLuc inh, hNpr1 antagonist)
O=C(C1CC1)N1CC(Oc2ccc(-c3noc(C4CCOCC4)n3)cc2)C1	NIH3T3 tox inconclusive, HEK293 tox inconclusive, hNpr1 antagonist 10µM | Npr1 antag conf 9.7µM | NPR2 antag 11µM | FLuc inh counter inactive | GloSensor cGMP 9.7µM
CC(=O)N1CCN(c2nc3c(s2)CC(C(=O)Nc2cccc(C(C)(C)C)c2)CC3)CC1 (stereo unspecified)	NIH3T3 tox inconclusive, HEK293 tox inconclusive, hNpr1 antagonist 18µM | Npr1 antag conf 12µM | NPR2 antag 15µM | FLuc inh counter inactive | GloSensor cGMP 11µM
CN1C[C@@H](NC(=O)c2ccc3c(c2)OCO3)C[C@H]1c1nc(-c2ccc(Cl)cc2)no1	NIH3T3 tox 79.4µM, HEK293 tox 50.1µM, hNpr1 antagonist 35.5µM | Npr1 antag conf 28µM | NPR2 antag 31.4µM | FLuc inh counter inactive | GloSensor cGMP 25µM
O=C(C1CCC(N2Cc3cccn3C2=O)CC1)C1CCN([S+](=O)([O-])c2cccs2)CC1 (stereo unspecified)	none (no result: FLuc inh, hNpr1 antagonist)
COc1cc(CNC(=O)c2cc(-c3ccc(F)cc3)cc3ncn(C)c23)ccn1	NIH3T3 tox inconclusive, FLuc inh inconclusive, HEK293 tox inconclusive
O=C1NC2(CCN(Cc3ccsc3)C2)Oc2ccccc21 (stereo unspecified)	none
COc1ccc(-n2nc3n(c2=O)CCN(Cc2cccn2C)C3)cc1	HEK293 tox inconclusive (no result: FLuc inh, hNpr1 antagonist) | Npr1 antag conf inconclusive | NPR2 antag inconclusive | FLuc inh counter inconclusive | GloSensor cGMP inconclusive
Cc1ccc(OCc2nc(C3CCN(C(=O)NCc4ccc(F)cc4)CC3)no2)cc1	HEK293 tox inconclusive, hNpr1 antagonist inconclusive
COC(=O)c1cccc(NC(=S)N[C@@H]2C=C[C@@H](c3c(C)nn(-c4ccccc4[N+](=O)[O-])c3C)C2)c1	NIH3T3 tox 40µM, HEK293 tox 40µM, hNpr1 antagonist 13µM | Npr1 antag conf 19µM | NPR2 antag inconclusive | FLuc inh counter inactive | GloSensor cGMP 24µM
CC(C)CNC(=O)N1CC(Oc2ccc(-c3noc(C4CCOCC4)n3)cc2)C1	NIH3T3 tox inconclusive, HEK293 tox inconclusive, hNpr1 antagonist 14µM | Npr1 antag conf 4.8µM | NPR2 antag 5.4µM | FLuc inh counter inactive | GloSensor cGMP 4.3µM
O=C(Nc1ccc(F)c(Cl)c1)c1cc2n(n1)CC(c1ccc3c(c1)OCO3)OC2 (stereo unspecified)	NIH3T3 tox inconclusive, HEK293 tox 44.7µM, hNpr1 antagonist inconclusive | Npr1 antag conf 27.3µM | NPR2 antag inconclusive | FLuc inh counter inactive | GloSensor cGMP inconclusive
O=[S+]([O-])(c1cccs1)N1CCc2nc(C3CC3)nc(-c3ccc(Cl)cc3)c2CC1	GPT2 inhibitor inconclusive
CC(C)c1ccc(CN2CCc3ncc(C(=O)NCc4ccccc4)n3CC2)cc1	NIH3T3 tox inconclusive, HEK293 tox 28µM, hNpr1 antagonist 28µM | Npr1 antag conf 25µM | NPR2 antag 31µM | FLuc inh counter inactive | GloSensor cGMP 22µM
COc1ccc(-c2cccc(COc3ccc4c(cnn4CC[S+](C)(=O)[O-])c3)c2)cc1	NIH3T3 tox inconclusive, FLuc inh inconclusive, HEK293 tox inconclusive
O=C(Nc1ccon1)[C@@H]1C[C@@H](c2ccc(F)cc2)N(Cc2ccccc2)C1	NIH3T3 tox inconclusive, HEK293 tox 32µM, hNpr1 antagonist 16µM | Npr1 antag conf 31µM | NPR2 antag 20µM | FLuc inh counter inactive | GloSensor cGMP 18µM
CCOc1ccc(C(=O)NC2CCN(c3cnn(CCOC)c(=O)c3)CC2)cc1	none
c1ccc2c(c1)CCN2c1nccnc1OC1CCNC1 (stereo unspecified)	none
CN(C)CC1(O)CCCN(Cc2cccc3ncccc23)C1 (stereo unspecified)	none
CCCCN(C)C(=O)CC1CCN(c2ccnc(OC)n2)CC1	NIH3T3 tox inconclusive, HEK293 tox inconclusive, hNpr1 antagonist 11µM | Npr1 antag conf 17µM | NPR2 antag 15µM | FLuc inh counter inactive | GloSensor cGMP 11µM
COc1ccc2c(c1)CN(CC1CC1)C(=O)CCN2C[C@@H](O)COCc1ccccc1	NIH3T3 tox inconclusive (no result: FLuc inh, GPT2 inhibitor, hNpr1 antagonist)
CCC(C)NC(=O)N1CC(Oc2ccc(-c3noc(C4CCOCC4)n3)cc2)C1 (stereo unspecified)	NIH3T3 tox inconclusive, HEK293 tox inconclusive, hNpr1 antagonist 7.9µM | Npr1 antag conf 5.4µM | NPR2 antag 6.1µM | FLuc inh counter inactive | GloSensor cGMP 4.8µM
O=C(COc1ccccc1)N1CCCCC1c1nc(CCOCC2CCOCC2)no1 (stereo unspecified)	HEK293 tox inconclusive (no result: FLuc inh, hNpr1 antagonist)
CCOCCCNC(=O)N1CC(Oc2cccc(-c3nc(C)no3)c2)C1	none
CC1=C(C(=O)OC(C)C)C(c2ccc(C)cc2C)N2C(CC(=O)N3CCCC3)=CSC2=N1 (stereo unspecified)	NIH3T3 tox inconclusive, HEK293 tox inconclusive, hNpr1 antagonist inconclusive | Npr1 antag conf inconclusive | NPR2 antag inconclusive | FLuc inh counter inactive | GloSensor cGMP inconclusive
COc1ccc(CN2CC3(CCN(C(=O)c4cn[nH]c4-c4ccc(F)cc4)CC3)C2=O)cc1	NIH3T3 tox inconclusive, HEK293 tox 28µM, hNpr1 antagonist 11µM | Npr1 antag conf 14µM | NPR2 antag 19µM | FLuc inh counter inactive | GloSensor cGMP 12µM
